± gives the standard deviation of the averaged measurements.
test system: Drosophila virilis antennal basiconic sensillum AB1; assay: odor-evoked OSN spike response (post minus pre-stimulus); higher = stronger neuronal excitation; details: odor dilution: 10^-4
Method: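 Single sensillum recordings from antennal basiconic sensilla of D. virilis. A 500 ms pulse of odorant (10^-4 in mineral oil or DMSO) was delivered; the response is the change in spike frequency between the 1 s pre- and post-stimulus windows (spikes/s).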

| SMILES | odor-evoked OSN spike response |
| --- | --- |
| CC(C)=O [acetone] | 73.5 ± 24 spikes/s |
